This is a sample that favours compounds with a hit; in the whole collection about 0.5% have one here.
Menin-MLL TR inh: menin-MLL binding inhibition, Texas Red mutant peptide | O00255 | Menin + Texas Red MLL mutant peptide, fluorescence polarization | Potency, µM (titrated, usually from 61.6 µM), inactives show top-dose FP activity change, negative = inhibition, actives largely listed as inhibitors | hit rate 0.23% among 270,000; active means well fitted inhibition curve with a large enough effect in the polarisation, with a control signal flat, not every such curve was filed as active; inconclusive means small, poorly fitted or top-dose-only effect, or effect the other way, or a change in a side signal; inactive means no such curve, though single readings can be large or run the other way; the % refers to the polarisation; further: potency means the concentration at half of the fitted maximal effect; % of control where 0% means no effect
TRb SRC2 PPI: TRbeta-SRC2 interaction inhibition. hit rate 0.065% among 280,000. TRbeta-SRC2 peptide binding, fluorescence polarization; receptor liganded with 1 µM T3. P10828. Potency, µM (top dose mostly 106 µM), without a hit: at the highest dose activity change, negative = inhibition, most hits filed as inhibitors; active means well fitted inhibition curve with a large enough effect; inconclusive means small, poorly fitted or top-dose-only effect, or effect the other way;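 further: potency means the concentration at half of the fitted maximal effect; plate controls were bound peptide for no effect and peptide without receptor for full effect; nearly all actives have a fitted effect of over 50% in size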
Target sequence (P10828 whole entry, looked up): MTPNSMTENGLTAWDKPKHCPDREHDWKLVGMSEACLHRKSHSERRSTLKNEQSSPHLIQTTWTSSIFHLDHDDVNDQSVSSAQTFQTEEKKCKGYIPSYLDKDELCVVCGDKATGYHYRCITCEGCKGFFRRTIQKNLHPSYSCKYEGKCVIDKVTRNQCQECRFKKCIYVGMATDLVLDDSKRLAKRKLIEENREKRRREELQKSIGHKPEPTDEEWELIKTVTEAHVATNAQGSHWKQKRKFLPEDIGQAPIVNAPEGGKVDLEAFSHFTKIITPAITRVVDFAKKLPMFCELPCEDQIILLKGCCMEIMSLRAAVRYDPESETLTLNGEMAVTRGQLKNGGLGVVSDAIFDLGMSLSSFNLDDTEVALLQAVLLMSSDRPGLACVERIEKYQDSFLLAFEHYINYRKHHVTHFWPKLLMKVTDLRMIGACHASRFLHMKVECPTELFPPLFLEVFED
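Binding of a 20-amino-acid Texas Red SRC2 peptide (20 nM) to TRb ligand-binding domain (0.6 uM) with agonist T3 at 1 uM was followed by fluorescence polarization after a 5 hr room-temperature incubation.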
TR SRC2 fluor cs: counter-screen for TRb-SRC2 inhibitors: fluorescence interference | TRb/SRC2 Texas Red total fluorescence interference | Potency, µM (doses to about 106 µM), for the others: at the highest dose fluorescence change, negative = quenching | hit rate 0.29% among 280,000; active means well fitted curve in either direction with a large enough effect; inconclusive means small, poorly fitted or top-dose-only effect; further: potency means the concentration at half of the fitted maximal effect; on the % scale 0 is the no-effect control and ±100 the full control effect
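Human TRβ ligand-binding domain (0.6 uM) and Texas Red SRC2 peptide (20 nM) in Tris buffer with 1 uM T3 and 5% DMSO were incubated with pinned compound for 5 hr at ambient temperature. Total fluorescence was computed as S + 2P (555/632 nm).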
Menin MLL FP FL: inhibitors of human menin-MLL interaction, wild-type MLL peptide. Fluorescence polarization, fluorescein-MLL peptide displacement from menin. FP activity change, % at 61.4 µM. 290,000 tested, under 10 active. AID 1766; active means well fitted curve in the direction sought with a large enough effect in the polarisation, not every such curve was filed as active; inconclusive means small, poorly fitted or top-dose-only effect, or effect the other way, or a change in a side signal; inactive means no such curve, though single readings can be large or run the other way; the % refers to the polarisation; further: % of control where 0% means no effect
GoLoco inh red: RGS12 GoLoco-Gai1 interaction inhibition; Potency, µM (titrated, usually from 61.6 µM), inactives show at the top dose activity, negative = inhibition, most hits filed as inhibitors; hit rate 0.44% among 230,000; P63096; Gai1:RGS12 GoLoco peptide FP, rhodamine, 10 min; active means well fitted inhibition curve with a large enough effect, not every such curve was filed as active; inactive means no such curve, though single readings can be large or run the other way; further: potency means the concentration at half of the fitted maximal effect; on the % scale 0 is the no-effect control and ±100 the full control effect; nearly all actives have a fitted effect of over 30% in size
Target sequence (P63096 whole entry, looked up): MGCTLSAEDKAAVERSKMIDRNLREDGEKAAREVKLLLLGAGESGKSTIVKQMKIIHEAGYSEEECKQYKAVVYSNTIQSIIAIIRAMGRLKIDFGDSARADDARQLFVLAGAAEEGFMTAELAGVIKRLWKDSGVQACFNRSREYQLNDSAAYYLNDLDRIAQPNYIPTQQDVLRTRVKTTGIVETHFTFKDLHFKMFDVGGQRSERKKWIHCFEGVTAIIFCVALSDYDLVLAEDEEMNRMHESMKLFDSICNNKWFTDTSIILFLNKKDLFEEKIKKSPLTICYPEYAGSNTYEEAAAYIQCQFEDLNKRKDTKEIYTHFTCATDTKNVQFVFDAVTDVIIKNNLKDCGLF
MLL CXXC-DNA inh: MLL CXXC-DNA interaction inhibition; Potency, µM (highest dose often 115 µM), without a hit: at the highest dose activity change, negative = inhibition, actives largely listed as inhibitors; Q03164; MLL-CXXC / FITC-HOXA9 DNA fluorescence polarization; AID 2662; hit rate 0.037% among 290,000; active means well fitted inhibition curve with a large enough effect in the polarisation, with a control signal flat, not every such curve was filed as active; inconclusive means small, poorly fitted or top-dose-only effect, or effect the other way, or a change in a side signal; inactive means no such curve, though single readings can be large or run the other way; the % refers to the polarisation; further: potency means the concentration at half of the fitted maximal effect
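Steps: dispense CXXC domain solution (7 uM) → pin compounds or unlabeled HOX-A9 DNA control → 5 min ambient → add FLSN-HOX-A9 solution (50 nM) → spin → 30 min ambient → fluorescence polarization. Tris pH 7.5/NaCl/DTT/BSA buffer.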
* hit, by the source's call; ? = inconclusive; . = no result shown; ! = not active in a repeat; [ ] = remark or other dose.

SMILES	Menin-MLL TR inh	TRb SRC2 PPI	TR SRC2 fluor cs	Menin MLL FP FL	GoLoco inh red	MLL CXXC-DNA inh
Cc1nc2cc(-c3ccsc3-n3c(C)ccc3C)[nH]n2c(=O)c1Cl	?	19.3%	44.7µM*[quencher]	?	16.5%	-5.9%
COC1=CC(=O)C=C(OC)C1=O	?	11.4%	-0.2%	?	20µM*	.
CCOc1cc(/C=C2\C(=O)N(c3nc(-c4ccc(Br)cc4)cs3)N=C2c2ccccc2)ccc1O	?	20.4%	28.2µM*[quencher]	2.4	99.7%	-3.9%
Brc1cccc(C2Nc3cccc4cccc(c34)N2)c1	?	.	.	2.4	.	9.6%
O=C(O)c1cc(N=Nc2ccc(O)c(C(=O)O)c2)ccc1O	39.8µM*	.	.	-7.3	.	-8.7%
CCc1ccc(NC(=O)CC2C(=O)NCCN2C(=O)c2ccccc2OC)cc1 (centres undefined)	2.1%	-13.0%	8.91µM*[quencher]	2.1	.	-0.4%
CCOc1cc(CNc2ccc(N3CCCC3)cc2)cc(Cl)c1OC	?	-29.6%	17.2%	-4.0	-2.5%	-0.9%
N#CCCn1c(=O)c(-c2cccs2)nc2cnc(N3CCNCC3)nc21	-2.8%	.	.	?	-2.5%	.
Cc1ccc(C(=O)NCC(c2cccnc2)N2CCc3ccccc3C2)cc1C (centres undefined)	.	2.0%	1.4%	.	.	.
Oc1ccc(NCc2ccccc2OCc2ccccc2F)cc1	?	35.5µM*!	9.3%[11.2 µM]	3.9	-14.5%	-12.8%
O=C(Nc1nc(-c2ccc(S(=O)(=O)N3CCCC3)cc2)cs1)C1COc2ccccc2O1 (centres undefined)	10µM*	-4.6%	-2.3%	4.9	1.0%	20.1%
COc1ccc(OC)c(NC(=O)c2cc(S(=O)(=O)N3CCCCC3)c[nH]2)c1	-22.9%	.	.	-2.2	.	14.2%
Cc1ccc(C2=NN(C(=O)c3cccs3)C(c3ccccc3O)C2)cc1 (centres undefined)	?	1.2%	-2.0%	-0.2	20.7%	-8.9%
Cn1c(C(C#N)C2=C(Cl)C(=O)N(c3ccccc3)C2=O)nc2ccccc21 (centres undefined)	-26.4%	44.7µM*	?	4.6	13.7%	?
NC(=O)OC[C@@H]1[C@H](NC(=O)/C(=N/OCC(=O)O)c2csc(N)n2)C(=O)N1S(=O)(=O)O	5.7%	.	.	-6.5	.	-0.4%
CC1C2(C)OC(=N)C(C#N)(C(C)O2)C1(C#N)C#N (centres undefined)	.	?	20.7%	?	25.1µM*	?
O=C(NCc1cccs1)C1CCN(C(=O)N2CCOc3ccc(Cl)cc32)CC1	.	-7.5%	4.1%	.	.	.
N=C1[C@@H](O)[C@]2(I)c3ccccc3N3C(=N)[C@H](O)[C@@H]4c5ccccc5N1[C@@H]4[C@@H]32	.	.	.	.	2.24µM*	.
CCOc1cc(CNc2ccc(O)cc2)ccc1OCc1ccc(Cl)cc1Cl	?	28.2µM*	19.1%	1.4	-29.5%	0.7%
Cc1noc(C)c1-c1nccc(NCc2ccccc2)n1	-4.1%	.	.	0.9	7.08µM*	.
COc1ccc(CNc2nc(-c3ccco3)nn2C(=O)CC(C)C)cc1	.	-13.4%	79.4µM*[quencher]	.	.	.
O=C1C2=C(Nc3ccccc3SC2c2ccccc2C(F)(F)F)c2ccccc21 (centres undefined)	.	1.8%	2.8%	.	.	.
CCc1ccc(CNc2ccc(O)cc2)cc1	35.5µM*	-12.8%	0.1%	-1.9	14.1µM*	3.0%
CCCC(=O)Nc1ccc2nc(SCC(=O)Nc3ccc(N4CCOCC4)c(Cl)c3)sc2c1	?	-18.4%	0.2%	3.2	4.47µM*	19.3%
COc1nc(-c2ccccc2)ccc1-c1noc(-c2ccco2)n1	42.2%	-4.2%	2.9%	6.5	3.55µM*	4.5%
SMILES	Menin-MLL TR inh	TRb SRC2 PPI	TR SRC2 fluor cs	Menin MLL FP FL	GoLoco inh red	MLL CXXC-DNA inh
O=C(NO)c1ccccc1	.	9.5%	-4.3%	.	28.2µM*	.
COc1ccc2cc(C(C)C(=O)O)ccc2c1 (centres undefined)	-2.4%	2.3%	2.5%	-2.3	28.2µM*!	.
COc1cc2c(cc1OC)CN(C(=O)Nc1ccccc1Cl)CC2	4.4%	.	.	1.5	.	0.4%
COc1cc2c(cc1OC)CN(C(=O)Nc1ccccc1)CC2	-2.0%	-10.1%	112µM*[quencher]	0.6	.	5.6%
O=C1c2c(O)ccc([N+](=O)[O-])c2C(=O)c2c([N+](=O)[O-])ccc(O)c21	.	-6.8%	-12.0%	.	-2.4%	.
Cc1ccc(CCCOC(=O)C[N+]2(C)CCOCC2)cc1	-2.5%	-8.5%	-2.2%	-0.4	10µM*	9.1%
Cc1ccc(C(=O)c2cn(Cc3ccc(F)cc3)c3nc(C)ccc3c2=O)cc1	.	-21.2%[53 µM]	0.0112µM*[quencher]	.	.	.
Cc1ccc(-c2ccc(CCC(=O)O)n2-c2cccc(C)c2C)cc1	.	-3.1%	-3.1%	.	.	.
Cc1nc2ccc(C(=O)O)cc2c2c1CC(C)S2 (centres undefined)	20µM*	-4.3%	3.9%	15.3	-33.0%	8.9%
O=C1C(Cl)=C(Nc2ccc(S(=O)(=O)Nc3ccccn3)cc2)C(=O)c2ccccc21	.	.	.	.	-33.3%[14.2 µM]	.
NCCNCCN	?	-1.2%	-5.6%	?	.	.
O=c1[nH]c2ccccc2c2nc3ccccn3c12	?	0.2%	-2.1%	-2.8	3.9%	-16.7%
COc1ccc(-c2nn(-c3ccccc3)cc2/C=C/C(=O)OCC(=O)Nc2cccc(C#N)c2)cc1	?	5.1%	7.1%	-1.8	-31.0%	13.2%
Cc1cc2cc(CNS(=O)(=O)c3ccccc3)ccc2n1C	?	44.7µM*	50.1µM*[fluorescent]	?	-16.2%	-1.0%
COc1ccc(/C=C2/C(=O)ON=C2C)cc1Br	-2.1%	.	.	0.4	.	-2.4%
Cc1ccc2c(c1)-c1nc(-c3ccc(Cl)cc3)cc(-c3coc4ccccc4c3=O)c1CO2	.	-0.2%	10µM*[quencher]	.	.	.
CC1CC(OCC(O)C[N+]2(C)CCOCC2)CC(C)(C)C1 (centres undefined)	1.0%	-3.6%	0.0%	-2.6	2.24µM*	1.1%
Cc1cccc(C)c1OCC(=O)Nc1ccc(S(=O)(=O)Nc2ccccn2)cc1	-12.9%	-5.9%	70.8µM*[quencher]	4.2	-3.7%	-4.6%
COc1cccc(C2=Nn3c(nnc3-c3cccc(OC)c3OC)SC2)c1	-4.4%	-2.2%	-1.3%	-1.1	.	.
CCc1ccc(CNC(=O)c2cc3cc(S(=O)(=O)N4CCCCC4)ccc3n2C)cc1	.	3.5%	-0.2%	.	.	.
Cn1nnnc1SCCCNCc1ccccc1OCc1ccccc1F	.	-1.6%	-20.3%	.	.	.
COc1cc2c(c(OC)c1OC)-c1c(cc3c(c1OC)OCO3)CC(C)C(C)(O)C2OC(=O)c1ccccc1 (centres undefined)	-16.7%	11.5%	2.3%	0.3	.	.
O=S(=O)(Nc1ccc(-c2ccc(N3CCCC3)nn2)cc1)c1cccc(C(F)(F)F)c1	.	-8.3%	708µM*[quencher]	.	.	.
CCCCC(CC)COC(=O)c1ccc(C(=O)OCC(CC)CCCC)cc1 (centres undefined)	.	-9.4%[201 µM]	-4.5%[201 µM]	.	.	.
Cc1nc2nc(-c3ccc(Cl)cc3)cn2nc1C	.	-4.7%	-0.2%	-2.3	12.4%	-1.7%

Screens deposited in PubChem BioAssay by National Center for Advancing Translational Sciences (NCATS).
